# From PubChem BioAssay AID463173 (ICCB-Longwood Screening Facility, Harvard Medical School, 2010)
# In all, about 52,000 compounds went through this assay and about 1,700 (3.3%) were called active. What follows is part of a selection rich in actives, with near analogues and random picks from the rest. Values without a mark were called inactive. Cut-off read from the data, not from the text of the source: active = survival mostly below about 52% (no sharp cut-off); inactive = mostly above about 56%.
# Tested on: Wild type
# Assay: S. aureus survival, RN4220 and DeltatarO strains – OD600, teichoic acid synthesis inhibitors, primary screen (AID 463173)
# Details: S. aureus RN4220 wild type/DeltatarO growth, OD600, 18 h, active compounds read low, screened at 18.75 µg/mL (by protocol)
row,Structure (SMILES),survival
1,CC1Cc2ccccc2N1C(=O)c1nc2ccccc2s1 (centres undefined),113%
2,NC(=O)C1CCN(C(=O)CSc2nc(O)cc(=O)[nH]2)CC1,97%
3,COc1cccc(NC(=O)NCc2ccc3c(c2)CCN3C(=O)c2ccccc2)c1,64%
4,CCOc1ccc(-c2cc(-c3nc(-c4cc(OC)c(OC)c(OC)c4)no3)[nH]n2)cc1,123%
5,CCSc1nc2ccccc2c(OCc2cc(C(=O)OC)ccc2OC)c1C(=O)OC,-15% (active)
6,COc1ccc(-c2noc(CCC(=O)N(C)c3ccccc3C)n2)cc1,71%
7,COc1ccccc1CNC(=O)c1cc2c(-c3ccc(Cl)cc3)nn(C)c2s1,151%
8,CCOCN(C(=O)Cn1c(COC)nc2ccccc21)c1c(C)cccc1CC,111%
9,CC(C)CS(=O)(=O)c1oc(-c2ccc(F)cc2)nc1S(=O)(=O)c1ccccc1,3% (active)
10,Cc1ccccc1C(=O)Nc1sc2c(c1C(=O)N1CCCCC1)CCC(C(C)(C)C)C2 (centres undefined),1% (active)
11,CCC(=O)C1=C(c2ccc(F)cc2)N(C(=O)CC)n2cnnc2S1,133%
12,Cc1ccc(C2=CC(c3ccc(Cl)cc3)n3nc(-c4ccc(C)cc4)nc3N2)cc1 (centres undefined),1% (active)
13,CCOc1ccccc1C(=O)Nc1cc(-c2nc3cccnc3s2)ccc1C,67%
14,COc1ccc(OC)c(S(=O)(=O)N2CC=C(c3c(C)n(CC(=O)N4CCCC4)c4ccccc34)CC2)c1,83%
15,COc1cccc(Cn2c(CNC(=O)C(C)C)nc3cccnc32)c1,80%
16,Cn1nnc2c(N3CCN(c4ccccc4)CC3)ncnc21,88%
17,O=C(NCc1ccccc1)C(=O)NCC(c1ccco1)S(=O)(=O)c1ccccc1 (centres undefined),67%
18,CCCCn1cnc2cc(NC(=O)c3cc(OC)c(OC)c(OC)c3)ccc21,79%
19,Cc1cc(C)c(NS(=O)(=O)c2ccc3c(c2)CC(C)N3C(=O)C2CCC2)c(C)c1 (centres undefined),64%
20,Fc1ccc(C(NCCc2ccc(Cl)cc2)c2nnc(-c3ccccc3Cl)o2)cc1 (centres undefined),11% (active)
21,Cc1ccc(S(=O)(=O)CC(=O)N2CCN(c3nc4c(F)cccc4s3)CC2)cc1,-6% (active)
22,CCCc1oc(C(=O)O)cc1CN1CCOCC1,117%

row,Structure (SMILES),survival
1,COc1ccc(Nc2oc(/C=C/c3cc(OC)c(OC)c(OC)c3)nc2C#N)cc1,78%
2,Cc1cccc(Cn2nnc3c(=O)[nH]c(C4CCCN(C(=O)c5ccc(C(C)(C)C)cc5)C4)nc32)c1 (centres undefined),23%
3,COc1ccc(C2C(C(=O)Nc3ccccc3)=C(C)Nc3c(C(=O)Nc4ccccc4)cnn32)cc1 (centres undefined),134%
4,O=C(N/N=C1/SCC(=O)N1Cc1ccco1)c1ccccc1F,97%
5,COc1cccc(NC(=O)c2ccc(CN3CCN(c4ccccc4)CC3)cc2)c1,122%
6,CCOc1ccccc1NC(=O)Cn1c(=O)ccc2cc(S(=O)(=O)N3CCCC3)ccc21,-3% (active)
7,Fc1ccc(Nc2ncnc3c2nc2n3CCCC2)cc1,76%
8,COc1ccc(C(=O)NNc2ncnc3c2cnn3-c2ccc(C)c(Cl)c2)cc1,73%
9,CNC(=O)C1CCC(Cn2c(=O)c3sccc3n(CC(=O)N3CCCC3)c2=O)CC1 (centres undefined),77%
10,Cn1c(=O)c2c(-c3ccccc3)n3c(c2n(C)c1=O)C(c1ccccc1[N+](=O)[O-])Nc1ccccc1-3 (centres undefined),76%
11,COC(=O)CNC(=O)N1CCN(S(=O)(=O)c2ccc3c(ccn3C)c2)CC1,79%
12,CC(NC(=O)C(=O)Nc1c2c(nn1-c1ccc(F)cc1)CSC2)c1ccccc1 (centres undefined),-4% (active)
13,CC1CCC(Nc2nc3c(-c4cccc(C(F)(F)F)c4)nnn3c3ccccc23)CC1 (centres undefined),-1% (active)
14,Cc1ccc(-c2nnc(NC3CCCC3)s2)cc1,126%
15,Cc1cccc(-c2nc(Cn3c(=O)cc(-c4ccccc4)c4c(C)nn(C)c43)c(C)o2)c1,-6% (active)
16,CC1(C)Oc2ccc(C(=O)N3CCCC3)cc2N(CC(=O)N2CCCCC2)C1=O,101%
17,COc1cccc(-c2nnc3sc(CN4CCCCC4)cn23)c1,68%
18,O=C(Nc1nnc(C(F)(F)F)s1)c1ccccc1,74%
19,O=C1CC(=O)SC(c2ccccc2)=N1,105%
20,CC(C)CCN(Cc1ccco1)C(=O)c1cc2c(Cl)nc3ccccc3c2s1,77%
21,Cc1ccc(S(=O)(=O)CCC(=O)N2CCN(c3nc4c(C)c(Cl)ccc4s3)CC2)cc1,68%
22,CCc1ccccc1NC(=O)c1cc2sc(Cl)cc2n1CC,90%
